NTMT1 inh = Primary qHTS for Inhibitors of N-terminal methyltransferase 1 (NTMT1): MTaseGlo Assay | N-terminal Xaa-Pro-Lys N-methyltransferase 1 (Homo sapiens), Q9BV86 | NTMT1 MTase-Glo SAH luminescence, purified enzyme | Potency, µM (top dose mostly 114 µM), for the others: at the top dose activity change, negative = inhibition, actives largely listed as inhibitors | hit rate 2.5% among 59,000 | AID 1645870, 2021;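 also: potency is read from the fitted curve at half-maximal effect; plate controls were DMSO vehicle for no effect and no enzyme for full effect; nearly all actives have a fitted effect of over 65% in size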
Target sequence (Q9BV86 whole entry, looked up): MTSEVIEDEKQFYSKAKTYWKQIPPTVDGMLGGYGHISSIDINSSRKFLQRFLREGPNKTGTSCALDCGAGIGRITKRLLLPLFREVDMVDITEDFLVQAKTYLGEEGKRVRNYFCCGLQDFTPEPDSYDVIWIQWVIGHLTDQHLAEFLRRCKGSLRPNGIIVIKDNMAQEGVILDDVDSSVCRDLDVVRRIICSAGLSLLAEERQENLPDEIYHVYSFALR
B2AR arrestin ag = qHTS assay of beta-arrestin-biased ligands of beta2-adrenergic receptor: NCGC Sytravon Library Screen. 44,000 tested, under 10 active. HTLA Tango cells, beta-arrestin recruitment, luciferase luminescence, 18 h. Potency, µM (series often up to 46.1 µM), most hits filed as activators. Beta-2 adrenergic receptor (Homo sapiens), P07550;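 also: potency is read from the fitted curve at half-maximal effect; 0% = DMSO and full agonism = EC100 isoproterenol or metaproterenol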
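Luminescence read-out: arrestin recruitment to recombinant beta2-AR releases tTA, inducing luciferase. Cells exposed 18 hr at 37 degrees C to up to 46 microM compound; %Activity from corrected signal, concentration-response curves classified by r2, magnitude and efficacy.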
GALK inhibitor = qHTS Assay for Inhibitors of Human Galactokinase (GALK): NCGC Sytravon Library Screen | P51570 | recombinant GALK, Kinase-Glo ATP luminescence, 1 h | Potency, µM (series often up to 57.5 µM), for inactives: top-dose activity, negative = inhibition, most hits filed as inhibitors | 44,000 tested, under 10 active | AID 1347072, 2019;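 also: plate controls were full GALK reaction for no effect and reaction lacking GALK for full effect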
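Human GALK (5 nM) was incubated with 35 uM ATP and 100 uM galactose in 20 mM HEPES pH 8.0 with MgCl2, NaCl, DTT and BSA for 1 h at room temperature. Remaining ATP was measured by Kinase-Glo Plus luminescence.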
FH mod = Identification of activators of human fumarate hydratase by quantitative high-throughput screening; Potency, µM (series often up to 79.9 µM), for inactives: at the top dose activity change, negative = inhibition, usual class: inhibitors; FH coupled MDH/diaphorase resazurin fluorescence, 15 min; hit rate 0.22% among 54,000; Fumarate hydratase, mitochondrial (Homo sapiens), P07954; also: potency is read from the fitted curve at half-maximal effect; % is scaled to controls: 0 for no effect and ±100 for the full control effect; the screen sought activators but most active calls are inhibition curves; nearly all actives have a fitted effect of over 45% in size
Target sequence (P07954 whole entry, looked up): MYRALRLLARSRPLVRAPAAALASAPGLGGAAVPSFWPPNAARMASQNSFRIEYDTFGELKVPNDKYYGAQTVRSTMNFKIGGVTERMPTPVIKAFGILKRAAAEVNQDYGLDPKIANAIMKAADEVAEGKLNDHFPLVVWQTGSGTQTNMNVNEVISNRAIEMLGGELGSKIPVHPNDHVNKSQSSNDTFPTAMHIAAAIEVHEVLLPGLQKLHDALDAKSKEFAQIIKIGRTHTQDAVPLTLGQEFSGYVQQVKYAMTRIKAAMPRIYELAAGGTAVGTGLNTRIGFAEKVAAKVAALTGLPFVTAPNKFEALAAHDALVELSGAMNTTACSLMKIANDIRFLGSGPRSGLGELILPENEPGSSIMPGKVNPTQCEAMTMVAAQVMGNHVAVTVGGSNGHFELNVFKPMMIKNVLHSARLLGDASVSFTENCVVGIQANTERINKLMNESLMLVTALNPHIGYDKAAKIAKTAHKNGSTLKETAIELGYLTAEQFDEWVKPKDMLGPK
TSG101-PTAP inh = qHTS Validation Assay for Inhibitors of HIV-1 Budding by Blocking the Interaction of PTAP/TSG101: Sytravon Library Screen | 44,000 tested, under 10 active | Fluorescence polarization, FITC-PTAP peptide/Tsg101, 20 min | Tumor susceptibility gene 101 protein (Homo sapiens), Q99816 | Potency, µM (doses to about 115 µM), most hits filed as inhibitors; also: potency is read from the fitted curve at half-maximal effect; 0% is about no effect
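FITC-labeled PTAP peptide (50 nM final) binding to Tsg101 binding domain (10 uM final) read by fluorescence polarization after 20 min at r.t. in HEPES pH 7.5 buffer. Actives by CRC class, <25 µM.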
* hit, by the source's call; i = inactive; u = inconclusive; x = no result shown; ! = not confirmed by another sample; [ ] = dose if it differs, or a comment. The sample as a whole holds a higher share of hits than the screen did. Calls follow the shape of the dose curve; as a rule, active = well fitted curve in the direction sought with a large enough effect; inconclusive = small, poorly fitted or top-dose-only effect, or another doubt; inactive = no such curve, though single readings can be large; an effect the other way counts as inactive or inconclusive.

SMILES | NTMT1 inh | B2AR arrestin ag | GALK inhibitor | FH mod | TSG101-PTAP inh
Cc1ccc(S(=O)(=O)Nc2ccccc2C(=O)Nc2nc(-c3ccccc3)c(C)s2)cc1 | -6%[57.5 µM] | x | x | x | x
Cc1ccc(Nc2ncnc3c2cnn3-c2ccccc2)c(C)c1 | 11µM* | i | 3% | -12% | i
C[C@H](Cc1ccccc1)Nc1ncnc2c1ncn2[C@@H]1O[C@H](CO)C(O)[C@H]1O (stereo not given in full) | x | x | x | -8%[53.3 µM] | x
[Cl][In]([Cl])[Cl] | 3.2µM* | x | x | -9% | x
CCc1ccc(CN2CCc3nc(N4CCN(CC)CC4)ncc3C2)cc1 | 3% | i | -2% | 2% | i
CCc1ccc(CN2CCc3nc(Nc4ccc5c(c4)OCCO5)ncc3C2)cc1 | 89µM* | i | 2% | u | i
CN1CCN(Cc2ccc(-c3cnc4[nH]cc(-c5ccc6[nH]ccc6c5)c4c3)cc2)CC1 | 20µM* | x | x | -25% | x
CN(C)c1ccc2cc(C(=O)N[C@@H](CCCN=C(N)CCl)C(=O)NCc3ccccc3)ccc2c1 | 5.6µM* | x | x | -23%[53.3 µM] | x
CC(C)N(CCCNC(=O)Nc1ccc(C(C)(C)C)cc1)C[C@H]1O[C@@H](n2ccc3c(N)ncnc32)[C@H](O)[C@@H]1O | 13%[12.6 µM] | x | x | -2% | x
CN1CCN(C2CCC(n3cc(-c4ccc(Oc5ccccc5)cc4)c4c(N)ncnc43)CC2)CC1 (stereo not given) | 28µM*! | x | x | 14% | x
Cc1ccc(NC(=O)CN2C(=O)N/C(=C\c3cccn3-c3ccc(C(=O)NOCc4ccccc4)cc3)C2=O)cc1 | 17% | x | x | x | x
CCCCCCOc1cc2c(cc1N(C)c1ncc(C(=O)O)cn1)C(C)(C)CCC2(C)C | 8%[57.5 µM] | x | x | 2% | x
COc1ccc(OC)c(Nc2ncnc3c2cnn3-c2cccc(Cl)c2)c1 | -10% | i | -1% | -20% | i
Cn1cc(C2=C(c3cn(CCCSC(=N)N)c4ccccc34)C(=O)NC2=O)c2ccccc21 | 3.2µM* | x | x | -8% | x
CC(C(=O)Nc1cc(C#N)ccc1CCCC(=O)O)c1ccc(F)c2ccccc12 (stereo not given) | 16%[57.5 µM] | x | x | -4% | x
COCCCc1sc(-c2ccccc2)nc1C(=O)Nc1ccccc1-c1nc2cc(CN3CCCC3)cnc2s1 | 1%[29.8 µM] | x | x | -16%[53.3 µM] | x
COc1ccc(NS(=O)(=O)c2ccc(C)cc2)cc1C(=O)Nc1nc(-c2ccccc2)cs1 | 18% | x | x | x | x
O=C1NC(=O)/C(=C\c2ccc3c(c2)OC(F)(F)O3)S1 | -2% | x | x | u | x
O=C1Cc2cc(C(=O)c3ccco3)ccc2N1 | -5% | x | x | x | x
COc1ccc(-c2cnc(N3CCC(C(N)=O)CC3)s2)cc1OC | 4% | x | x | x | x
Cc1ccc(-n2ncc3c(Nc4cccc(C)c4C)ncnc32)cc1 | -3% | i | -6% | -14% | i
N#Cc1ccc(Cn2cncc2CN2CCN(c3cccc(Cl)c3)C(=O)C2)cc1 | -17% | x | x | x | x
C[C@@H]1O[C@@H](OC[C@H]2O[C@@H](Oc3c(-c4ccc(O)c(O)c4)oc4cc(O)cc(O)c4c3=O)[C@H](O)[C@@H](O)[C@@H]2O)[C@H](O)[C@H](O)[C@H]1O | -11%[57.5 µM] | x | x | -15%[53.3 µM] | x
COc1cc(C(=O)O)ccc1NC(=O)[C@@H]1N[C@@H](CC(C)(C)C)[C@](C#N)(c2ccc(Cl)cc2F)[C@H]1c1cccc(Cl)c1F | 11µM* | x | x | x | x
O=c1c(O)c(-c2ccc(O)cc2O)oc2cc(O)cc(O)c12 | 45µM*! | x | x | -29%[53.3 µM] | x
SMILES | NTMT1 inh | B2AR arrestin ag | GALK inhibitor | FH mod | TSG101-PTAP inh
O=C1CCCC2=C1C(c1[nH]ncc1Cl)N=C(Nc1nc3ccc(Cl)cc3o1)N2 (stereo not given) | -12%[57.5 µM] | x | x | x | x
O=C1c2c(O)ccc(O)c2C(=O)c2c(NCCNCCO)ccc(NCCNCCO)c21 | 28µM*! | x | x | u | x
CCOc1cc(CNC(=O)CSc2n[nH]c(-c3ccccc3)n2)cc(OCC)c1OCC | 3% | i | 1% | -4% | i
CNCc1ccccc1 | 56µM* | x | x | -1%[53.3 µM] | x
CCOc1ccc(NC(=O)CN2CCN(S(=O)(=O)c3ccc(OC)cc3)CC2)cc1 | -22% | i | -1% | 4% | i
COCCCNC(=O)Cn1c(=O)n(Cc2ccc(C(=O)NCc3ccc(C)cc3)cc2)c(=O)c2ccccc21 | 79µM* | i | 1% | -8% | i
CC(C)c1onc(-c2c(Cl)cccc2Cl)c1COc1ccc(C=Cc2cccc(C(=O)O)c2)c(Cl)c1 | 17µM* | x | x | u | x
O=C(O)c1ccc(-n2cccc2/C=C2\SC(=O)N(Cc3ccccc3Cl)C2=O)cc1 | 50µM* | x | x | x | x
O=C1CCCC2=C1C(c1[nH]ncc1Cl)NC(=NCCc1ccc(O)cc1)N2 (stereo not given) | 3% | x | x | x | x
O=C(Nc1cccc(Nc2cc(Nc3cccc(C(F)(F)F)c3)ncn2)c1)C1CC1 | 10µM* | x | x | u | x
Cc1ccc(CN(C)c2nc(-c3ccccc3C(F)(F)F)nc3ccccc23)cc1 | 8% | x | x | x | x
Cc1ccc(CNS(=O)(=O)c2ccc3c(c2)CCN3S(C)(=O)=O)cc1 | 50µM* | i | -2% | -24% | i
COc1ccc(OC)c(NC(=O)Cn2ccn(-c3ccc(F)cc3)c(=O)c2=O)c1 | 89µM* | i | 0% | 1% | i
CC(=O)N1CCCC1c1nc2ccccc2n1Cc1c(F)cccc1Cl (stereo not given) | 89µM* | i | -11% | -3% | i
Nc1ccccc1OCCn1c(CCNC(=O)C2CCCCC2)nc2ccccc21 | 29% | x | x | x | x
COc1cc2c(cc1OC)N1C(=O)C[C@]34C=CCN5CC[C@@H]2[C@@H](CC3)[C@]514 | 34%[29.8 µM] | x | x | 18%[53.3 µM] | x
O=C(O)c1ccc(-c2noc(-c3ccccc3F)n2)cc1 | 22µM* | x | x | x | x
O=C(O)CN1C(=O)N/C(=C\c2cccn2-c2ccc(P(=O)(O)O)cc2)C1=O | -3% | x | x | x | x
Cc1ccc(S(=O)(=O)Nc2ccc(C(=O)Nc3ncc(-c4ccccc4)s3)cc2)cc1 | 7% | x | x | x | x
CNC(=O)CN1CCC(Oc2cc3c(Nc4cccc(Cl)c4F)ncnc3cc2OC)CC1 | 35µM* | x | x | 8% | x
CC(=O)NCC(=O)N1[C@@H]2CC[C@H]1c1ccc(Nc3ncc(C(F)(F)F)c(NC4CCC4)n3)cc12 | -4% | x | x | x | x
O=C1CCCC2=C1C(c1[nH]ncc1Cl)N=C(Nc1nc3cc(Cl)ccc3o1)N2 (stereo not given) | -3%[57.5 µM] | x | x | x | x
COc1ccc(Cl)cc1-c1cc(=O)[nH]c(=S)n1CC(N)=O | 15% | x | x | x | x
Cc1cc(OI)c(C(C)C)cc1-c1cc(C(C)C)c(OI)cc1C | 18µM* | x | x | -14%[53.3 µM] | x
N#C/C(=C\c1ccc(O)c(O)c1)C(=O)Nc1ccccc1 | x | x | x | 14µM* | x
